# Source: article PMC8384837, “Expanding the binding specificity for RNA recognition by a PUF domain”
# Assays:
# Experiment in all cases: yeast three-hybrid, YBZ-1, SC-Leu-His + 0.5 mM 3-AT, 4 days
# Settings in all cases: tags: N-Gal4 AD-HA kept; label: inside an RPR1-promoter hybrid RNA with tandem MS2 sites; ssRNA
# PUM1 PUF domain R8-AWK = PUM1 PUF domain R8-AWK (Homo sapiens, UniProt Q14671 828-1176, N1122A;Y1123W;Q1126K)
# In short: (§1)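 A centromeric plasmid in strain YBZ-1 co-expressed Pumilio-1 PUF domain libraries, randomized at the three base-contacting residues of each repeat, with matching RNA elements; the strain carries a LexA–MS2 coat fusion and a HIS3 reporter. After four days on SC-Leu (input) or SC-Leu-His + 0.5 mM 3-AT (selection), the repeat regions were PCR-amplified and Illumina-sequenced. The interaction score is the log change in variant frequency from input to selection, using log2 and a pseudocount of 1 where absent.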
# PUM1 PUF domain R6-GYQ = target: T1, PUM1 PUF domain R6-GYQ (Homo sapiens, UniProt Q14671 828-1176, N1043G)
# T1 sequence: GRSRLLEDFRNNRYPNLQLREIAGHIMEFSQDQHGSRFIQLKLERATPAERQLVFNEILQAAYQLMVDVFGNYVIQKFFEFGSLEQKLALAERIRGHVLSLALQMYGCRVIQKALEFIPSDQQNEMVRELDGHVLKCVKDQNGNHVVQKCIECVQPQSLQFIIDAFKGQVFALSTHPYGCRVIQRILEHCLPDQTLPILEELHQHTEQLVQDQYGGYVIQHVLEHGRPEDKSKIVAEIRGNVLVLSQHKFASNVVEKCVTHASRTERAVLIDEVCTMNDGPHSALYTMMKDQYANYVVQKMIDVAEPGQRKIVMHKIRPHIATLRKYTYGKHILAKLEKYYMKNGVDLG
# In short: as §1
# PUM1 PUF domain R1-RWS = PUM1 PUF domain R1-RWS (Homo sapiens, UniProt Q14671 828-1176, S863R;R864W;Q867S)
# In short: as §1
# PUM1 PUF domain R1-RGT = PUM1 PUF domain R1-RGT (Homo sapiens, UniProt Q14671 828-1176, S863R;R864G;Q867T)
# In short: as §1
# PUM1 PUF domain R3-LSV = PUM1 PUF domain R3-LSV (Homo sapiens, UniProt Q14671 828-1176, C935L;R936S;Q939V)
# In short: as §1
# PUM1 PUF domain R3-LWN = PUM1 PUF domain R3-LWN (Homo sapiens, UniProt Q14671 828-1176, C935L;R936W;Q939N)
# In short: as §1
# PUM1 PUF domain R5-RGG = PUM1 PUF domain R5-RGG (Homo sapiens, UniProt Q14671 828-1176, C1007R;R1008G;Q1011G)
# In short: as §1
# PUM1 PUF domain R1-MGR = PUM1 PUF domain R1-MGR (Homo sapiens, UniProt Q14671 828-1176, S863M;R864G;Q867R)
# In short: as §1
# Sequence of PUM1 PUF domain R1-RWS (Q14671 828-1176 S863R/R864W/Q867S): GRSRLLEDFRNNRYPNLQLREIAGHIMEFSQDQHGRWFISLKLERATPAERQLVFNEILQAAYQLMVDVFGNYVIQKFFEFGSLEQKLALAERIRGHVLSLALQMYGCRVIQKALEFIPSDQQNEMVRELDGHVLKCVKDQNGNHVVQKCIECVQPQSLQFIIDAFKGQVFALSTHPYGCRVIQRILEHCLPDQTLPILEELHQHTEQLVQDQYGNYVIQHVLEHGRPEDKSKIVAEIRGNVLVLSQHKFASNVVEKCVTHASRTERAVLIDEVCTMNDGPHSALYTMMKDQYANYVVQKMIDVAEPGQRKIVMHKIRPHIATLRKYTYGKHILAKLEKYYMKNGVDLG
# Sequence of PUM1 PUF domain R1-RGT (Q14671 828-1176 S863R/R864G/Q867T): as the sequence (Q14671 828-1176 S863R/R864W/Q867S) above, with W37G, S40T counted along it
sequence,measurement,setting,value
GGCUAGAACUAGUGGAUCCCCCGGCGCCCGGCGGCUCGAGCCCGGGUAAGUGUAAAUAGUCUGCAUGCCGCCGGGCGCCAUGCCUGCAGGUCGACUCUAGAAAACAUG,binding signal,PUM1 PUF domain R8-AWK,5.21 log2 enrichment (interaction score)
same,binding signal,PUM1 PUF domain R6-GYQ,3.62 log2 enrichment (interaction score)
GGCUAGAACUAGUGGAUCCCCCGGCGCCCGGCGGCUCGAGCCCGGGUAAGUGUAAAUGGUCUGCAUGCCGCCGGGCGCCAUGCCUGCAGGUCGACUCUAGAAAACAUG,binding signal,PUM1 PUF domain R1-RWS,1.65 log2 enrichment (interaction score)
same,binding signal,PUM1 PUF domain R1-RGT,1.3 log2 enrichment (interaction score)
GGCUAGAACUAGUGGAUCCCCCGGCGCCCGGCGGCUCGAGCCCGGGUAAGUGUAAUUAGUCUGCAUGCCGCCGGGCGCCAUGCCUGCAGGUCGACUCUAGAAAACAUG,binding signal,PUM1 PUF domain R3-LSV,2.26 log2 enrichment (interaction score)
same,binding signal,PUM1 PUF domain R3-LWN,4 log2 enrichment (interaction score)
GGCUAGAACUAGUGGAUCCCCCGGCGCCCGGCGGCUCGAGCCCGGGUAAGUGUAAGUAGUCUGCAUGCCGCCGGGCGCCAUGCCUGCAGGUCGACUCUAGAAAACAUG,binding signal,PUM1 PUF domain R3-LSV,3.37 log2 enrichment (interaction score)
GGCUAGAACUAGUGGAUCCCCCGGCGCCCGGCGGCUCGAGCCCGGGUAAGUGUCAAUAGUCUGCAUGCCGCCGGGCGCCAUGCCUGCAGGUCGACUCUAGAAAACAUG,binding signal,PUM1 PUF domain R5-RGG,2.8 log2 enrichment (interaction score)
GGCUAGAACUAGUGGAUCCCCCGGCGCCCGGCGGCUCGAGCCCGGGUAAGUGUAAAUUGUCUGCAUGCCGCCGGGCGCCAUGCCUGCAGGUCGACUCUAGAAAACAUG,binding signal,PUM1 PUF domain R1-RWS,3.86 log2 enrichment (interaction score)
same,binding signal,PUM1 PUF domain R1-MGR,2.75 log2 enrichment (interaction score)
same,binding signal,PUM1 PUF domain R1-RGT,4.56 log2 enrichment (interaction score)
GGCUAGAACUAGUGGAUCCCCCGGCGCCCGGCGGCUCGAGCCCGGGUAAGUGUUAAUAGUCUGCAUGCCGCCGGGCGCCAUGCCUGCAGGUCGACUCUAGAAAACAUG,binding signal,PUM1 PUF domain R5-RGG,2.55 log2 enrichment (interaction score)
GGCUAGAACUAGUGGAUCCCCCGGCGCCCGGCGGCUCGAGCCCGGGUAAGUGUAAAUCGUCUGCAUGCCGCCGGGCGCCAUGCCUGCAGGUCGACUCUAGAAAACAUG,binding signal,PUM1 PUF domain R1-RWS,2.83 log2 enrichment (interaction score)
same,binding signal,PUM1 PUF domain R1-MGR,1.49 log2 enrichment (interaction score)
same,binding signal,PUM1 PUF domain R1-RGT,5.04 log2 enrichment (interaction score)
